Compounds with a hit are over-represented: about 19% of the library has one in this group of screens.
ASM inhibitor = inhibitors of human secretory acid sphingomyelinase; placental ASM, HMU-PC fluorogenic substrate, 60 min; Potency, µM (titrated, usually from 57.5 µM), most hits filed as inhibitors; hit rate 0.006% among 340,000; AID 504937
Target sequence (P17405 47-631 limits assumed): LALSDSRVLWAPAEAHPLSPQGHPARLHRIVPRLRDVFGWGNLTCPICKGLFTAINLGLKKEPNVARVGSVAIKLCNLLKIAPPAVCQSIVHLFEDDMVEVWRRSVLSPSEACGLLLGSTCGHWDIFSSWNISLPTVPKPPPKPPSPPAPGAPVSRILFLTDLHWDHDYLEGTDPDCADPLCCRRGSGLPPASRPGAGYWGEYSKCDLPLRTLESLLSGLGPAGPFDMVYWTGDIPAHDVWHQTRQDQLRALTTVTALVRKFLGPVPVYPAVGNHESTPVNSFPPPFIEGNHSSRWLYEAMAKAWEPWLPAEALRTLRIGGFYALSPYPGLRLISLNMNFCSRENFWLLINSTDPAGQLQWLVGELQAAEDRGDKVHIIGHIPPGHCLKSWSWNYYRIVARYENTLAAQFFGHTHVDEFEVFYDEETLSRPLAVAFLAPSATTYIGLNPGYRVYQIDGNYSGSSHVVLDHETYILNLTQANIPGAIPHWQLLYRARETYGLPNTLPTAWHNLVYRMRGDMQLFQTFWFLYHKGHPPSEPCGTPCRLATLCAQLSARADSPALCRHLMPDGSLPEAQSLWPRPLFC
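Human placenta-derived ASM enzyme was preincubated with compound for 10 minutes at room temperature, then given fluorogenic substrate HMU-PC0 (9 uM final) for 60 minutes at 37 °C; a pH 10 stop preceded fluorescence reading at Ex 386/Em 447 nm.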
DT40 TDP1 CPT = DT40-hTDP1 cell growth loss with CPT | chicken DT40 Tdp1-/-;hTDP1 cells + 20 nM CPT, ATP luminescence, 48 h | hit rate 12% among 420,000 | Potency, µM (highest dose often 46.2 µM), hits mostly inhibitors; also: nearly all actives have a fitted effect of over 55% in size
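Chicken DT40 Tdp1-/- cells complemented with human TDP1, 400 cells/well, exposed to compounds plus 20 nM camptothecin for at least 48 h at 37 C; viability read as ATP content by CellTiter-Glo luminescence.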
DT40 TDP1 no CPT = qHTS for Inhibitors of human tyrosyl-DNA phosphodiesterase 1 (TDP1): qHTS in cells in absence of CPT | DT40 Tdp1-/- hTDP1 cells, no CPT, ATP luminescence, 48 h | Potency, µM (series often up to 46.2 µM), usual class: inhibitors | hit rate 15% among 420,000; also: nearly all actives have a fitted effect of over 55% in size
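A cellular qHTS used chicken DT40 cells lacking endogenous Tdp1 but carrying stably transfected human TDP1. Compounds were applied without camptothecin, and cell growth kinetics were judged by ATP-dependent luminescence after ≥48 hr.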
TGFb SMAD3 inh = inhibitors of TGF-b signaling | HepG2 CAGA-GFP TGF-b/SMAD3 reporter, GFP fluorescence, 18 h; TGF-beta stimulated, 500 pg/mL final | Potency, µM (doses to about 46.1 µM), hits mostly inhibitors | hit rate 1.2% among 410,000 | AID 588855; also: nearly all actives have a fitted effect of over 65% in size
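HEPG2 CAGA-GFP, 1000 cells/well; 2 h settle, 37 C; cpd via pin tool; TGF-b 500 pg/mL final; 18 h, 37 C; GFP imaging ex488/em500-530; %Activity normalised to -TGF-b and +DMSO controls; CRC fit, curve class.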
HepG2 tox = HepG2 cytotoxicity, counter-screen for TGF-b inhibitors; Potency, µM (top dose mostly 46.1 µM), most hits filed as cytotoxic; HepG2 CAGA-GFP viability, ATP luminescence, 18 h; AID 588856; hit rate 0.76% among 410,000
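HepG2 CAGA-GFP cells (1000/well, DMEM with 1% FBS) received compound, then TGF-beta at 500 pg/mL final, and were incubated 18 hours at 37 degrees C. Viability was read by CellTiter-Glo luminescence. Media-only wells were set as complete cell-killing and DMSO as no toxicity.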
IL-1B inflam inh = inflammasome signaling inhibition, IL-1 beta readout; THP-1 LPS/ATP IL-1B secretion, AlphaLISA, 16 h; stronger effect = lower value; activity change, % at 57.5 µM; hit rate 4.7% among 360,000; in the data active = activity change below about -50%; inconclusive = mostly about -30% to -49%
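Secreted IL-1B measured by AlphaLISA bead assay after 16 h compound exposure of THP-1 cells; compounds (final up to 57.5 uM) added 1 h before LPS (250 ng/mL) and ATP (1.25 mM) stimulation; lower signal means less secretion.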
Hits are given with their value; - = inactive; ? = inconclusive; . = no result given; ! = a repeat was not active; [ ] = remark or other dose. Unless noted, calls follow the shape of the dose curve; as a rule, active = well fitted curve in the direction sought with a large enough effect; inconclusive = small, poorly fitted or top-dose-only effect, or another doubt; inactive = no such curve, though single readings can be large; an effect the other way counts as inactive or inconclusive.

SMILES | ASM inhibitor | DT40 TDP1 CPT | DT40 TDP1 no CPT | TGFb SMAD3 inh | HepG2 tox | IL-1B inflam inh
Cc1cc(C(=O)NCC2CCC3(CCN(Cc4ccc(F)cc4)CC3)O2)n(C)n1 (stereo unspecified) | . | -[9.04 µM] | ? | . | . | .
COc1cccc(C(=O)N(Cc2nc(-c3cccc(C)c3)no2)C(C)C)c1OC | - | ? | 18µM | - | - | -
CC1(C(=O)NCCC#N)CCN1C(=O)c1ccccc1CCc1ccccc1 (stereo unspecified) | . | ? | - | - | - | -
CCOc1ccc(/C=C/c2nc(C#N)c(NCCc3ccccc3)o2)cc1 | . | 1.3µM | 1.2µM | - | - | .
CCOc1ccc(CCNC(=O)COC(=O)c2ccc(OC(C)C)cc2)cc1OCC | - | - | ? | - | - | -
O=C(CC(Sc1ccc(Br)cc1)C(=O)O)c1ccc(F)cc1 (stereo unspecified) | - | 9.2µM | 4.6µM | - | - | -92
CCc1ccc(S(=O)(=O)c2nnn3c2nc(N(C)Cc2ccccc2)c2cc(Cl)ccc23)cc1 | . | - | - | - | - | .
O=C(OCC(=O)N1CCCC1)c1ccc(Cl)c([N+](=O)[O-])c1 | - | - | - | - | - | -57
O=C(NCc1ccco1)c1ccccc1-c1nc(-c2ccccc2)no1 | - | ? | - | - | 2µM | -
CC(=O)CCc1ccc(OCCCCN2CCC(Cc3ccccc3)CC2)cc1 | - | - | - | - | - | -
CS(=O)(=O)N1CCN(C(=O)Cc2ccc(Br)cc2)CC1 | - | - | - | - | - | -
COc1ccc(-c2nsc(NC(=O)c3cccc(OC)c3)n2)cc1 | . | ? | 20.6µM | - | - | .
CCc1ccccc1NC(c1nnc(-c2cccc(F)c2)o1)c1ccc(F)cc1Cl (stereo unspecified) | . | - | - | - | - | .
CC(=O)Nc1ccc(S(=O)(=O)N(C)c2ccc(OCC(=O)Nc3ccccc3C(C)=O)cc2)cc1 | - | 18.4µM | 20.6µM | - | - | -
Cc1ccc(C(=O)c2sc3c(c2N)c(=O)[nH]c(=O)n3CCc2ccccc2)cc1 | - | 16.4µM | 16.4µM | - | - | -
CCOC(=O)[C@H](CCc1ccccc1)N[C@H]1CCc2ccccc2N(CC(=O)O)C1=O | - | ? | 21µM! | - | - | -
Cc1ccc(C(=O)NC(N(C)C)C(Cl)(Cl)Cl)cc1 (stereo unspecified) | - | - | - | - | - | -
Cc1ccc2nc(Cl)c(C3CC(c4cccs4)=NN3C(=O)CCCC(=O)O)cc2c1 (stereo unspecified) | - | - | 8.2µM | - | - | -
CCCCN(CC)CCNC(=O)c1cc2cc3ccc(Cl)cc3nc2o1 | - | 16.4µM | ? | - | - | .
O=C1N=C(N2CCCCC2)S/C1=C\c1ccc(Br)cc1 | - | - | ? | - | - | -
COc1ccc(C)cc1S(=O)(=O)N(CC(=O)Nc1cccc([N+](=O)[O-])c1)c1cc(C)cc(C)c1 | - | - | ? | - | - | -
CCN1CCc2nc3ccccc3c(C(=O)Nc3ccc(C#N)cc3)c2C1 | - | ? | ? | - | - | -
CC(C)(CNC(=O)c1ccc([N+](=O)[O-])c(Cl)c1)CNC(=O)c1ccc([N+](=O)[O-])c(Cl)c1 | - | 18.4µM | 20.6µM | ? | - | -112.5
CCn1c(/C=C/c2c(C)n(CC)c3ccccc23)nc2ccccc2c1=O | - | ? | ? | - | - | -
COc1ccc(CCNC(=O)CN(c2ccc(OC)c(OC)c2)S(=O)(=O)c2ccccc2)cc1OC | - | - | - | - | - | -
SMILES | ASM inhibitor | DT40 TDP1 CPT | DT40 TDP1 no CPT | TGFb SMAD3 inh | HepG2 tox | IL-1B inflam inh
COc1ccc(Cl)cc1NC(=O)Cn1nc(Cc2ccncc2)c2ccccc2c1=O | . | ? | 23µM | ? | - | .
O=C(NCC(=O)N1CCN(c2ccccc2)CC1)c1ccccc1 | - | - | - | - | - | -
Nc1ccc(-c2nc3nc(N)nc(N)c3nc2-c2ccc(N)cc2)cc1 | - | - | - | - | - | -
CCOC(=O)c1cc(-c2ccccc2)n(CCCC(=O)Nc2cc(C)ccc2OC)c1C | . | 18µM | 23µM | - | - | .
N#C/C(=N\Nc1cccc2ccccc12)c1nnc2n1CCCCC2 | - | ? | 32.6µM | - | - | -
CC1(C(=O)Nc2ccc3nc[nH]c3c2)CCN1C(=O)CCc1ccccc1 (stereo unspecified) | . | - | ? | - | - | -
CCOc1cc2[nH]c(=S)n(CCN3CCCCC3CC)c(=O)c2cc1OCC (stereo unspecified) | - | ? | 16µM | - | - | -
Cc1nc(NC(=O)c2cc3c(C)nn(-c4ccccc4)c3s2)sc1C(=O)Nc1ccccc1 | - | ? | 21µM | - | - | -
COc1ccc(CCNC(=O)c2cc(S(=O)(=O)N3CCc4ccccc43)ccc2F)cc1OC | . | 12µM | 6.5µM | ? | - | -
CC1=C(C(=O)N2CCOCC2)CC(CC(=O)NCCCCc2ccccc2)C(=O)N1Cc1ccc(C(C)(C)C)cc1 (stereo unspecified) | . | 23µM | 16µM | ? | - | -
Cc1ccccc1CN1CCc2c(OCC(=O)N3CCCCC3)cccc2C1=O | - | ? | ? | ? | - | ?
COc1ccc(S(=O)(=O)NCCc2sc(-c3cccnc3)nc2C)cc1 | . | . | . | - | - | .
CN(C)c1ccc(/C=C/c2cc[n+](C)c3ccc4ccccc4c23)cc1 | . | 0.0891µM | ? | 2µM | - | .
CN(C(=O)CSc1ncnc2sc3c(c12)CCC3)C1CCS(=O)(=O)C1 (stereo unspecified) | - | - | - | - | - | -
CSc1ccc(/C=C/C(=O)OCC(=O)NCC2CCCO2)cc1 (stereo unspecified) | - | ? | ? | - | - | -
CCC(C)n1c(SCC(=O)NCCc2ccc(S(N)(=O)=O)cc2)nc2ccsc2c1=O (stereo unspecified) | - | ? | ? | - | - | -
COc1ccc(C(=O)N2CCN(C(=O)COc3ccc(Br)cc3)CC2)cc1OC | . | ? | ? | ? | - | .
Cc1nc2ccccc2c2oc(C(=O)NCCN3CCCCC3C)cc12 (stereo unspecified) | - | ? | 16.4µM | - | - | -
CCOC(=O)c1cc(-c2ccccc2)n(CCCC(=O)Nc2ccc(C)cc2C)c1C | . | ? | ? | - | - | .
Cc1cccc(N(CC(=O)Nc2c(C)n(C)n(-c3ccccc3)c2=O)S(C)(=O)=O)c1C | - | - | - | 2.8µM | - | -
CCc1nc(SCC(=O)N2CCCC2)c2ccccc2n1 | - | - | - | - | - | -94

Bioassay records as filed in PubChem BioAssay.
